TDP1 cell noCPT: qHTS for Inhibitors of human tyrosyl-DNA phosphodiesterase 1 (TDP1): qHTS in cells in absence of CPT | DT40 Tdp1-/- hTDP1 cells, no CPT, ATP luminescence, 48 h | 15% of 420,000 active | Potency, µM (top dose mostly 46.2 µM), inactives show top-dose activity change, negative = growth inhibition, hits mostly inhibitors; further: potency means the concentration at half of the fitted maximal effect; on the % scale 0 is the no-effect control and ±100 the full control effect; nearly all actives have a fitted effect of over 55% in size
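No-CPT arm: Tdp1-/-;hTDP1 DT40 cells (400/well) plus compounds, incubated ≥48 hr at 37 °C. Readout CellTiter-Glo luminescence.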
MCF10A rereplic: induces DNA re-replication in MCF 10a normal breast cells; Potency, µM (highest dose often 46.1 µM), inactives show top-dose activity, positive = re-replication, actives largely listed as activators; MCF 10A DNA re-replication, Hoechst nuclear intensity, 48 h; 2.9% of 350,000 active; further: potency means the concentration at half of the fitted maximal effect; % of control where 0% means no effect; nearly all actives have a fitted effect of over 50% in size
TDP1 cell CPT: growth inhibition of DT40 Tdp1-/-;hTDP1 cells with camptothecin (screen for TDP1 inhibitors) | chicken DT40 Tdp1-/-;hTDP1 cells + 20 nM CPT, ATP luminescence, 48 h | Potency, µM (highest dose often 46.2 µM), without a hit: at the highest dose activity change, negative = growth inhibition, actives largely listed as inhibitors | 12% of 420,000 active; further: potency means the concentration at half of the fitted maximal effect; on the % scale 0 is the no-effect control and ±100 the full control effect; nearly all actives have a fitted effect of over 55% in size
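Chicken DT40 Tdp1-/- cells complemented with human TDP1, 400 cells/well, exposed to compounds plus 20 nM camptothecin for at least 48 h at 37 C; viability read as ATP content by CellTiter-Glo luminescence.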
Chronic BCR inh: inhibitors of chronic active B-cell receptor signaling | ABC-DLBCL IkBa-CBG/CBR reporter, luminescence ratio, 4 h | Potency, µM (doses to about 46.1 µM), inactives show top-dose activity change, negative = inhibition, most hits filed as inhibitors | 0.05% of 340,000 active | AID 493014; active means well fitted inhibition curve with a large enough effect in the signal ratio, with a control signal flat, not every such curve was filed as active; inconclusive means small, poorly fitted or top-dose-only effect, or effect the other way, or a change in a side signal; the % refers to the signal ratio;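 further: potency means the concentration at half of the fitted maximal effect; plate controls were basal doxycycline-induced cells for no effect and cells given 10 µM MG132 for full effect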
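TMD8 human ABC-DLBCL cells with doxycycline-inducible IκBα–green luciferase fusion and unfused red luciferase, in 0.5% FBS medium; compounds up to 46 uM, 4 h at 37C. Green/red luminescence ratio, filter-overlap corrected, fitted to concentration-response curves.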
SW480 rereplic: induces DNA re-replication in SW480 colon adenocarcinoma cells; 1.8% of 340,000 active; AID 624297; Potency, µM (highest dose often 46.1 µM), inactives show at the highest dose re-replication activation, usual class: activators; SW480 DNA re-replication, Hoechst DNA content imaging, 48 h; further: potency means the concentration at half of the fitted maximal effect; % of control where 0% means no effect; nearly all actives have a fitted effect of over 55% in size
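Compounds, transferred as 23 nL by pin tool, were incubated with cells for 48 hr; DNA content per nucleus was then quantified by Hoechst staining and fluorescence plate imaging.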
IL1B secr inh: inhibitors of inflammasome signaling (IL-1 beta secretion); THP-1 LPS/ATP IL-1B secretion, AlphaLISA, 16 h; hits give low values; activity change, % at 57.5 µM; 4.7% of 360,000 active; in the data active means activity change below about -50%; inconclusive means mostly about -30% to -49%; further: on the % scale 0 is the no-effect control and ±100 the full control effect
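THP-1 cells pretreated 1 hr with compounds (up to 57.5 uM final), then stimulated with LPS (250 ng/mL final) plus ATP (1.25 mM final); secreted IL-1B measured by AlphaLISA after 16 hr, decreased signal indicating inhibition.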
* hit, by the source's call; ? = inconclusive; · = no result given; ! = a repeat was not active; [ ] = another dose, or the depositor's remark. This is a sample that favours compounds with a hit; in the whole collection about 19% have one here. Unless noted, the call rests on the fitted dose curve; in most records, active means well fitted curve in the direction sought with a large enough effect; inconclusive means small, poorly fitted or top-dose-only effect, or another doubt; inactive means no such curve, though single readings can be large; an effect the other way counts as inactive or inconclusive.

SMILES	TDP1 cell noCPT	MCF10A rereplic	TDP1 cell CPT	Chronic BCR inh	SW480 rereplic	IL1B secr inh
Cc1ccccc1-n1c(-c2ccco2)nc2ccccc2c1=O	9.2µM*	12%	12µM*	10%	-1%	-17
CC(C)(C)C(=O)O[C@H]1CC[C@@]2(C)C(=CC(=O)C3C2CC[C@]2(C)C(=O)[C@@H](F)CC32)C1 (some centres not stated)	?	?	?	-2%	?	-77*
COc1ccccc1-n1c(-c2cccs2)nc2ccccc2c1=O	13µM*	?	15µM*	-1%	-37%	63
CC(C)c1ccc(NC(=O)C2CCC(CNS(=O)(=O)c3ccc4c(c3)CCCC(=O)N4)CC2)cc1 (configuration not stated)	16µM*	·	13µM*	·	·	·
Cc1ccc(-c2cc(C(F)F)n3ncc(C(=O)N4CCc5ccccc5C4)c3n2)cc1	26µM*	?	?	-17%	18µM*	0
O[C@@H]1[C@H](O)[C@H]2[C@@H](O)CCN2C[C@@H]1O	-2%	·	11%	·	·	·
COc1ccc(CCNC(=O)c2ccc3c(c2)CCN3S(=O)(=O)c2ccc(C)cc2)cc1OC	13µM*	·	21µM*	·	·	·
O=C1CN=C(c2ccccc2)c2cc(Cl)ccc2N1	-7%	1%	1%	-2%	-33%	-14
NC(=O)c1cn(C2OC(CO)C(O)C2O)c2ncnc(N)c12 (configuration not stated)	0.016µM*	?	0.0082µM*	?	0.058µM*	-81*!
CCOc1cc(C)cc2oc(=O)c3c(c12)CCCC3	7%	2%	0%	-2%	0%	10
CN1C(=O)CN=C(c2ccccc2)c2cc([N+](=O)[O-])ccc21	17µM*	-1%	?	-27%	-9%	·
N#CC(c1cccnc1)N1CCOCC1 (configuration not stated)	11%	0%	-4%	0%	-26%	18
Clc1cccc(Cl)c1Cn1nnc(N2CCCC2)n1	-18%	0%	19%	-8%	-135%	36
CN1C(=O)/C(=C/C=C/c2ccco2)C(=O)NC1=S	?	9%	?	10%	?	0
CN(C)[C@@H](Cc1ccccc1)c1ccccc1	·	10%	·	·	1%	·
COc1ccc2[nH]c3c(c2c1)CCN1C(=O)C(CC(=O)NCc2cccc(C(F)(F)F)c2)C[C@H](C(=O)N2CCCCC2)[C@@]31C (some centres not stated)	8.2µM*	?	10µM*	?	?	-53*
COc1ccc(NC(=O)c2ccco2)cc1NC(=O)COc1cc(C)cc(C)c1	5.8µM*	·	8.2µM*	·	·	·
COP(N)(=O)SC (configuration not stated)	-3%	·	0%	·	·	·
COC(=O)C1=C(c2cc3ccccc3s2)C[C@@H]2CC[C@H]1N2C(=O)N1CCCCC1	6.5µM*	18µM*	2.9µM*	·	?	16
COC(=O)[C@H]1[C@H]2C[C@@H]3c4[nH]c5cc(OC)ccc5c4CCN3C[C@H]2C[C@@H](OC(=O)/C=C/c2cc(OC)c(OC)c(OC)c2)[C@@H]1OC	13µM*!	5.8µM*	?	-6%	18µM*	50
CC(C)n1c(/C=C/[C@H](O)C[C@H](O)CC(=O)O)c(-c2ccc(F)cc2)c2ccccc21	29µM*	12%	18µM*	6%	?	93
CCOP(=O)(OCC)c1cccc(P(=O)(c2ccccc2)c2ccccc2)c1O	?	12%	-120%	1%	-2%	55
COc1cc(OC)cc(-c2sc3ccc(OC)cc3c2-c2ccc(OCCN3CCOCC3)cc2)c1	?	?	?	?	?	-7
O=C(NCCc1ccc(Cl)cc1)c1ccc(Nc2nc3ccccc3n3nnnc23)cc1	10µM*	·	?	·	·	·
COC(=O)C1=C(c2c(C)noc2C)C[C@@H]2CC[C@H]1N2C(=O)N1CCCC1	3%	-3%	-2%	?	2%	12
SMILES	TDP1 cell noCPT	MCF10A rereplic	TDP1 cell CPT	Chronic BCR inh	SW480 rereplic	IL1B secr inh
C[C@H](CCC(=O)O)[C@H]1CC[C@@H]2[C@@H]3[C@@H](O)C[C@H]4C[C@@H](O)CC[C@@]4(C)[C@H]3CC[C@@]21C	·	-6%[20.6 µM]	·	·	-4%[20.6 µM]	·
COc1ccccc1OC(=O)Oc1ccccc1OC	?	2%	-8%	·	3%	-1
CC12Nc3ccccc3C(=O)N1Cc1cnnn1-c1ccccc12 (configuration not stated)	-6%	·	0%	·	·	21
CN1CCc2nc(SCc3cccc(Br)c3)c(C#N)cc2C1	18µM*	?	?	?	1%	-7
CCn1cc2nc(SCc3c(F)cccc3Cl)n(CCc3ccccc3)c(=O)c2n1	23µM*	·	15µM*	·	·	·
CC(=O)Oc1ccc2c3c1O[C@H]1[C@@H](OC(C)=O)C=C[C@H]4[C@@H](C2)N(C)CC[C@@]341	?	·	-28%[92.5 µM]	·	·	·
CCN(CC)C(=O)C(C(=O)c1cccc([N+](=O)[O-])c1)n1cc(Cl)ccc1=O (configuration not stated)	?	-2%	-20%	-2%	-4%	-3
O=C1NCN(c2ccccc2)C12CCN(C(CCc1ccccc1)c1nnnn1-c1ccc3c(c1)OCCO3)CC2 (configuration not stated)	-113%	·	?	·	·	-18
Fc1ccc(NC(=S)NC2CC3CCC(C2)N3Cc2ccco2)cc1 (configuration not stated)	?	-2%	2%	8%	0%	-4
C=CCN1CC[C@]23c4c5ccc(O)c4OC2C(O)C=CC3[C@H]1C5 (some centres not stated)	-16%	-38%	-1%	0%	-8%	0
O=C(O)C(Cc1cnc[nH]1)NS(=O)(=O)c1ccc(Cl)cc1 (configuration not stated)	-25%	2%	-21%	6%	·	6
NP(=O)(OCCCc1ccccc1)Oc1ccccc1 (configuration not stated)	-20%	17%	-18%	?	-1%	-8
Cc1cccc(N2C(=O)NC(=O)/C(=C\c3cccn3-c3ccc(Cl)cc3)C2=O)c1	21µM*	?	10µM*	?	?	-90*
CO[C@H]1[C@@H](O)CC(OC2[C@@H](O)CC(OC3[C@@H](O)C[C@H](OC4CC[C@@]5(C)C(CCC6C5CC(O)[C@]5(C)[C@H](C7=CC(=O)OC7)CCC65O)C4)O[C@@H]3C)O[C@@H]2C)O[C@@H]1C (some centres not stated)	·	20%	·	·	10%	·

High-throughput results as filed in PubChem BioAssay.
